High-throughput results deposited in PubChem by National Center for Advancing Translational Sciences (NCATS).
PLK1 PBD inh: PLK1 (human) polo-box domain binding inhibition; Plk1 PBD binding of FITC phosphopeptide, fluorescence polarization; Potency, µM, actives largely listed as inhibitors; AID 720504; 360,000 tested, 2.8% active; note: series mostly up to about 57 µM; nearly all actives have a fitted effect of over 65% in size
Target sequence (P53350 whole entry, looked up, the tested form may be a part): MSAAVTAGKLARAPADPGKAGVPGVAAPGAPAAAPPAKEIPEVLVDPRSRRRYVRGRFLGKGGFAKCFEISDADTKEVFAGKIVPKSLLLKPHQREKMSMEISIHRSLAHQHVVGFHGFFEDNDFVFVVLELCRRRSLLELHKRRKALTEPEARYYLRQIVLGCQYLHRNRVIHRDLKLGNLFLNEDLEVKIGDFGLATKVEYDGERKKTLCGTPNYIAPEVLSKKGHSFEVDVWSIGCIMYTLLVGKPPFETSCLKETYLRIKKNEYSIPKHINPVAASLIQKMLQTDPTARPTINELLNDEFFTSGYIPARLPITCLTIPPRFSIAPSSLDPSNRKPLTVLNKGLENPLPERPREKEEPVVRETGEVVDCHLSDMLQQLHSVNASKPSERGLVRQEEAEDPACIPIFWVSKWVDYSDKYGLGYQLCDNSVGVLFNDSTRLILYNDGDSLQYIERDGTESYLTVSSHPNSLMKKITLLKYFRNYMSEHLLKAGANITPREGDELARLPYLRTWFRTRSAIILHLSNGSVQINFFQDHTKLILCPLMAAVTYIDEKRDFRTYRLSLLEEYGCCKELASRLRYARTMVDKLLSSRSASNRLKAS
Rango release inh: inhibitors of RanGTP-induced Rango-importin beta complex dissociation; O95149+P62826; Biochemical FRET Rango-importin beta, RanGTP-induced dissociation; Potency, µM (titrated, usually from 46.1 µM); 340,000 tested, 0.071% active; AID 540253; calls by dose curve; note: nearly all actives have a fitted effect of over 45% in size
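Rango (0.1 uM)–importin beta (0.25 uM) complex; RanGTP-RCC1 trigger; 45 min RT; CFP/YFP FRET read.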
GCN5L2 inh: blocks human GCN5L2 histone acetyltransferase | AID 504327 | 390,000 tested, 0.21% active | GCN5L2 HAT assay, ThioGlo1 CoA-SH fluorescence | Q92830 | Potency, µM (highest dose often 58.9 µM), most hits filed as inhibitors
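GCN5L2 (20 nM) in 50mM HEPES pH 7.5, 0.1mM EDTA, 0.01% Tween-20 preincubated 15 min with compounds at room temperature. Reaction started with H3(1-25) 75uM, acetyl-CoA 70uM, ThioGlo1 50uM; CoA-thiol fluorescence (Ex340/Em540) read at 0 and 20 min.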
VDR inhibitor: inhibitors of human vitamin D receptor; P11473; VDR-SRC2-3 peptide fluorescence polarization, 2 h; Potency, µM, most hits filed as inhibitors; 400,000 tested, 0.93% active
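Fluorescence polarization assay measuring small-molecule disruption of VDR binding to the coregulator peptide SRC2-3. Compounds were pin-transferred (23 nl) into the reagent mix and incubated 2 h at room temperature before reading.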
PI5P4K alpha inh: blocks human PI5P4K alpha kinase activity | P48426 | PI5P4Kalpha enzyme, ADP-Glo luminescence, 60 min; hits give low values | max response, % | 330,000 tested, 1.2% active; active = max response of -50% or lower; inconclusive = between -30% and -50%; inactive = -30% or higher; note: value at the top dose of about 77 µM
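Single end-point luminescence (ADP-Glo) quantified ADP from PI5P4Kalpha turnover; ATP 5 microM final, 1 h at RT, 0.1% CHAPS and 0.28 mM EGTA in HEPES pH 7.4.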
Rango complex inh: Rango-importin beta binding inhibition; Q14974; Rango CFP/YFP FRET sensor + importin beta, 45 min; Potency, µM (doses to about 92.2 µM); 340,000 tested, 0.031% active; calls by dose curve; note: nearly all actives have a fitted effect of over 15% in size
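FRET biosensor (snurportin 1 IBB flanked by EYFP and cerulean), 50 nM, with compound 5 min, then 0.125 microM importin beta in PBS, 1 mM DTT, 0.02% Tween-20, 0.1% BSA. CFP/YFP ratio read after 45 min at room temperature; pre-read flags interference.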
Of the large screens only hits and unclear results are named; the others gave an inactive call. Shown are actives, neighbours in structure and some others; about 3.6% of the full set was active somewhere. Unless noted, calls come from the whole dose curve; as a rule, active = well fitted curve in the direction sought with a large enough effect; inconclusive = small, poorly fitted or top-dose-only effect, or another doubt; inactive = no such curve, though single readings can be large; an effect the other way counts as inactive or inconclusive.

CC(C)c1ccc(N2C(=O)NC(=O)/C(=C\C=C\c3ccco3)C2=O)cc1	PLK1 PBD inh inconclusive, GCN5L2 inh inconclusive, PI5P4K alpha inh -69.2, Rango complex inh inconclusive
COc1cc(OC)c(OC)cc1/C=C1\C(=O)NC(=O)N(Cc2ccccc2)C1=O	PLK1 PBD inh 2.67µM, Rango release inh inconclusive, Rango complex inh inconclusive
CCCCCN1C(=O)c2ccccc2[C@@]2(C(=O)OCC)Cc3cc(OC)ccc3[C@@H]12	PLK1 PBD inh 5.32µM (no result: Rango release inh, GCN5L2 inh, VDR inhibitor, Rango complex inh)
CN1C(=O)C(=Cc2ccccc2OCc2ccc(C(=O)O)cc2)C(=O)N(C)C1=O	PLK1 PBD inh 11.9µM, VDR inhibitor inconclusive
COc1ccc(/C=C2\C(=O)NC(=O)N(Cc3ccccc3)C2=O)c(OC)c1OC	PLK1 PBD inh 11.9µM, VDR inhibitor inconclusive
CCn1cc(C=C2C(=O)N(C)C(=O)N(C)C2=O)c2ccccc21	none
CN1C(=O)C(=Cc2ccccc2OCc2ccccc2Cl)C(=O)N(C)C1=O	PLK1 PBD inh 2.99µM, VDR inhibitor inconclusive, Rango complex inh inconclusive
O=C1NC(=O)N(c2ccccc2)C(=O)/C1=C/c1ccc(Sc2ccccc2)o1	PLK1 PBD inh inconclusive, VDR inhibitor inconclusive, Rango complex inh inconclusive (no result: PI5P4K alpha inh)
CCOP(=S)(OCC)OCCSCC	none (no result: PLK1 PBD inh, Rango release inh, PI5P4K alpha inh, Rango complex inh)
Cc1ccc(N2C(=O)NC(=O)/C(=C/c3cnc(-c4ccccc4)nc3)C2=O)cc1C	PLK1 PBD inh 4.23µM, VDR inhibitor 31.6µM, PI5P4K alpha inh -51.7
COc1ccc(CN2C(=O)NC(=O)/C(=C\c3cc(OC)c(OC)c(OC)c3)C2=O)cc1	PLK1 PBD inh 8.44µM, VDR inhibitor 50.1µM, PI5P4K alpha inh inconclusive
CC(=O)OCC1=C(C(=O)O)N2C(=O)C(NC(=O)CCCC(N)C(=O)O)C2SC1 (stereo not given)	VDR inhibitor inconclusive (no result: PLK1 PBD inh, Rango release inh, PI5P4K alpha inh, Rango complex inh)
Cn1c(O)c(/C=C2\N=c3ccccc3=C2CCNC(=S)NC2CC2)c(=O)n(C)c1=O	PLK1 PBD inh 0.947µM, VDR inhibitor 70.8µM
CCOC(=O)[C@]12Cc3ccccc3[C@H]1N(CCC(=O)OC)C(=O)c1ccccc12	PLK1 PBD inh 9.47µM (no result: Rango release inh, GCN5L2 inh, VDR inhibitor, Rango complex inh)
COc1ccc(C2NCc3ccccc3-n3cccc32)cc1 (stereo not given)	none
Clc1cccc(C2NCc3ccccc3-n3cccc32)c1 (stereo not given)	PLK1 PBD inh 29.9µM
CC(C)CS(=O)(=O)C1=NN2C(=N)/C(=C\c3ccc(OC(=O)c4ccco4)cc3)C(=O)N=C2S1	PLK1 PBD inh 21.2µM, Rango release inh 25.9µM, GCN5L2 inh inconclusive, VDR inhibitor inconclusive, PI5P4K alpha inh -84.0, Rango complex inh inconclusive
COc1c(O)c2c(=O)cc(OC)c3c4c(OC)cc(=O)c5c(O)c(OC)c(C[C@@H](C)OC(=O)c6ccccc6)c(c(c1C[C@@H](C)OC(=O)Oc1ccc(O)cc1)c23)c54	VDR inhibitor 50.1µM (no result: PLK1 PBD inh, Rango release inh, PI5P4K alpha inh, Rango complex inh)
COc1cc(OC)c(OC)cc1/C=C1/C(=O)NC(=O)N(Cc2ccccc2)C1=O	PLK1 PBD inh inconclusive, PI5P4K alpha inh inconclusive, Rango complex inh inconclusive
Oc1cc2c(cc1O)[C@H]1c3ccccc3CN[C@H]1CC2	none (no result: PLK1 PBD inh, Rango release inh, PI5P4K alpha inh, Rango complex inh)
CN1C(=O)C(=Cc2c(OCc3cnc(Cl)s3)ccc3ccccc23)C(=O)N(C)C1=O	PLK1 PBD inh 4.74µM, VDR inhibitor inconclusive
CC1CC(Cl)CCC1C(=O)OC(C)(C)C (stereo not given)	none (no result: PLK1 PBD inh, Rango release inh, PI5P4K alpha inh, Rango complex inh)
CC(C)c1ccc(N2C(=O)NC(=O)/C(=C\c3cnc(-c4ccccc4)nc3)C2=O)cc1	PLK1 PBD inh 21.2µM, PI5P4K alpha inh inconclusive
C[C@H]1CO1	none (no result: PLK1 PBD inh, Rango release inh, PI5P4K alpha inh, Rango complex inh)
NC(=O)CI	GCN5L2 inh 10µM, VDR inhibitor 79.4µM (no result: PLK1 PBD inh, Rango release inh, PI5P4K alpha inh, Rango complex inh)
Cn1c(O)c(/C=C2\C=Nc3ccccc32)c(=O)n(C)c1=O	Rango complex inh inconclusive
CCCC(Cn1cncn1)c1ccc(Cl)cc1Cl (stereo not given)	none (no result: PLK1 PBD inh, Rango release inh, PI5P4K alpha inh, Rango complex inh)
CCOC(=O)Cc1[nH]nc2c1C(c1ccoc1)C(C#N)=C(N)O2 (stereo not given)	PLK1 PBD inh inconclusive (no result: PI5P4K alpha inh)
CN1C(=O)C(=Cc2ccccc2OCCOc2ccc([N+](=O)[O-])cc2)C(=O)N(C)C1=O	PLK1 PBD inh 2.99µM, GCN5L2 inh inconclusive, VDR inhibitor inconclusive, PI5P4K alpha inh inconclusive
